Measured values: PubChem BioAssay (NCATS)
Records with an inconclusive call do not appear. The source made the active and inactive calls. Unless noted, the call rests on the fitted dose curve; in most records, active means well fitted curve in the direction sought with a large enough effect; inconclusive means small, poorly fitted or top-dose-only effect, or another doubt; inactive means no such curve, though single readings can be large; an effect the other way counts as inactive or inconclusive.

Experiments:
[1] = Cell Viability - BJ (AID 421; calls by dose curve;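 further: potency means the concentration at half of the fitted maximal effect; cells exposed to compound for 40 hours at 37 °C before readout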); settings: BJ fibroblast viability, qHTS
In short: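 Cytotoxicity in human BJ foreskin fibroblasts is scored as loss of cellular ATP after a 40-hour exposure, measured by luciferase luminescence. Controls are DMSO and 100 uM tamoxifen.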

[2] = Cell Viability - Jurkat (AID 426;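 active means dose-dependent loss of cell ATP signal giving a full or clear fitted curve, ranked by lower potency value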;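 further: potency means the concentration at half of the fitted maximal effect; cells exposed to compound for 40 hours at 37 °C before ATP read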); settings: qHTS
In short: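 Luminescent ATP read-out (CellTiter-Glo, 20 min at room temperature) after 40 hr compound exposure at 37 °C of Jurkat E6-1 cells, 5000/well. Decreased ATP taken as cytotoxicity; AC50 from standard Hill equation.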

[3] = Cell Viability - Hek293 (AID 427;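 active means compounds whose dose-response curve shows a full or clear partial loss of cell viability, called from curve shape rather than a numeric limit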;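 further: potency means the concentration at half of the fitted maximal effect; cells exposed to compound for 40 hours at 37 °C before reading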); settings: qHTS
In short: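 qHTS, human embryonic kidney (adenovirus-transformed) cells; 40 hr cpd, 37 °C; CellTiter-Glo ATP luminescence. Norm: DMSO = 0, 100 uM tamoxifen = 100% inhibition. Hill-fit AC50.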

[4] = Cell Viability - MRC5 (AID 434; calls by dose curve;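 further: potency means the concentration at half of the fitted maximal effect; cells exposed to compound for 40 hours at 37 °C; potency reflects cytotoxicity seen as loss of intracellular ATP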); settings: MRC5 lung fibroblast viability, qHTS
In short: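 ATP luminescence read-out (CellTiter-Glo, 20 min RT) after 40 hr, 37 °C compound exposure of 1500 MRC5 cells/well. Data normalized to DMSO (basal) and 100 uM tamoxifen (100% inhibition); AC50 from standard Hill equation.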

[5] = qHTS Assay for Identification of Small Molecule Inducers of Hypoxia Response (AID 2120; active means well fitted curve in the direction sought with a large enough effect in the signal ratio, with a control signal flat, not every such curve was filed as active; the % refers to the signal ratio; further: 0% is about no effect)
In short: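 Read-out: CCF4 FRET emission ratio 460nm/530nm (excitation 405nm), converted to %Activity, with AC50 fitted across a compound titration. ME-180 cells carried an HRE-driven beta-lactamase reporter; compound exposure 17 h, 37 degrees C.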

[6] = qHTS assay for small molecule agonists of retinoid X receptor alpha signaling (AID 588544); settings: HEK293T RXRa-UAS-bla, beta-lactamase reporter, 18 h; 530 nm emission
[7] = biological target: Thyroid hormone receptor beta (Homo sapiens) (UniProt P10828); experiment: qHTS assay for small molecule agonists of thyroid hormone receptor beta signaling (AID 588545; calls by dose curve;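 further: 0% = DMSO only and 100% = 10 nM T3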)
Sequence of Thyroid hormone receptor beta (Homo sapiens) (P10828 whole entry, looked up): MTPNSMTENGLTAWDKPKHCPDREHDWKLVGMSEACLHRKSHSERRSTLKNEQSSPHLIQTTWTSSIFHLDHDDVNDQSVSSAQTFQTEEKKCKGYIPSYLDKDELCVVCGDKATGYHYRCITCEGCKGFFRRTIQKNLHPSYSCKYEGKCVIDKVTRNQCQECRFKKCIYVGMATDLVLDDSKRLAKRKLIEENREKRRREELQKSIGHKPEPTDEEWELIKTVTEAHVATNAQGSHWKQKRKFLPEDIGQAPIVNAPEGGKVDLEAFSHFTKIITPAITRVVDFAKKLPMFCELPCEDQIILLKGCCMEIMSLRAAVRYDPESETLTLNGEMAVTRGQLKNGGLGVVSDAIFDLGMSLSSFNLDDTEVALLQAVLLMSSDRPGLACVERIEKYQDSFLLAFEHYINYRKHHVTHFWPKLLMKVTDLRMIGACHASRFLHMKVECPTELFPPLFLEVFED
In short: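 TR-UAS-bla GripTite HEK 293 cells (2500/well, medium with 2% charcoal/dextran FBS) were treated in agonist mode for 18 h at 37 C, titrated. Beta-lactamase was read by CCF4 ratio after 2 h; normalized to 10 nM T3 (100%) and DMSO, Hill-fitted for EC50 and efficacy.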

[8] = qHTS assay for small molecule antagonists of retinoid X receptor alpha signaling (AID 588546; active means well fitted inhibition curve with a large enough effect in the signal ratio, with a control signal flat, not every such curve was filed as active; the % refers to the signal ratio;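 further: cells stimulated with 9-cis-retinoic acid as agonist; on the % scale 0 is the no-effect control and ±100 the full control effect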); settings: HEK293T RXRa-UAS-bla, beta-lactamase ratio, antagonist mode; measured here: W530 green channel, cytotoxicity proxy
In short: (§1)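 Beta-lactamase reporter inhibition, read as CCF4 fluorescence ratio (ex 405, em 460/530 nm) after 2 h at RT. HEK293T UAS-bla cells, 2500/well, were stimulated with 9-cis-RA at 500 or 100 nM final alongside test compound for 18 h at 37 C.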

[9] = biological target: Retinoic acid receptor RXR-alpha (Homo sapiens) (UniProt P19793); experiment: as above; settings: HEK293T RXRa-UAS-bla, beta-lactamase ratio, antagonist mode
Sequence of Retinoic acid receptor RXR-alpha (Homo sapiens) (P19793 whole entry, looked up): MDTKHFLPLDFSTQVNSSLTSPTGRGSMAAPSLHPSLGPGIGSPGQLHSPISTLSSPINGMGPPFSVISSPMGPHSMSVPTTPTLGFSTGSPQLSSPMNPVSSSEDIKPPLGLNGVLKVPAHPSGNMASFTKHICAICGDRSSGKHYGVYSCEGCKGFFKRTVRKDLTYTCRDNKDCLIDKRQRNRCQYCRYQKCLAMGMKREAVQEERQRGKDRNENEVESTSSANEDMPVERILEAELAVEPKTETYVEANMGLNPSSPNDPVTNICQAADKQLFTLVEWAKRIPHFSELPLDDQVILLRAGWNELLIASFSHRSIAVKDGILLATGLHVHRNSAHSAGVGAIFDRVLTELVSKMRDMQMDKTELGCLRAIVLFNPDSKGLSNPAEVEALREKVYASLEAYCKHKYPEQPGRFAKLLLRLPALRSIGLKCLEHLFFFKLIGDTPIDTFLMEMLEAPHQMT
In short: as §1

[10] = qHTS assay for environmental chemicals that activate the Aryl hydrocarbon Receptor (AhR) signaling pathway (AID 651777); settings: 1A2-DRE human hepatoma cells, luciferase, 24 h; activation: stronger effect = higher value; further: % of control where 0% means no effect; nearly all actives have a fitted effect of over 15% in size
In short: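 Luminescence read-out: One-Glo added for 30 min at RT after 24 hr compound treatment (37 C, 5% CO2) of human hepatoma cells expressing a DRE/CYP1A2 promoter–luciferase reporter; increased signal indicates AhR activation.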

[11] = biological target: Peroxisome proliferator-activated receptor alpha (Homo sapiens) (UniProt Q07869); experiment: qHTS assay for small molecule agonists of the peroxisome proliferator-activated receptor alpha (PPARalpha) signaling pathway (AID 651778); settings: PathHunter PPARalpha complementation, chemiluminescence, 6 h; max response: stronger effect = higher value; further: % of control where 0% means no effect
Sequence of Peroxisome proliferator-activated receptor alpha (Homo sapiens) (Q07869 whole entry, looked up, the tested form may be a part): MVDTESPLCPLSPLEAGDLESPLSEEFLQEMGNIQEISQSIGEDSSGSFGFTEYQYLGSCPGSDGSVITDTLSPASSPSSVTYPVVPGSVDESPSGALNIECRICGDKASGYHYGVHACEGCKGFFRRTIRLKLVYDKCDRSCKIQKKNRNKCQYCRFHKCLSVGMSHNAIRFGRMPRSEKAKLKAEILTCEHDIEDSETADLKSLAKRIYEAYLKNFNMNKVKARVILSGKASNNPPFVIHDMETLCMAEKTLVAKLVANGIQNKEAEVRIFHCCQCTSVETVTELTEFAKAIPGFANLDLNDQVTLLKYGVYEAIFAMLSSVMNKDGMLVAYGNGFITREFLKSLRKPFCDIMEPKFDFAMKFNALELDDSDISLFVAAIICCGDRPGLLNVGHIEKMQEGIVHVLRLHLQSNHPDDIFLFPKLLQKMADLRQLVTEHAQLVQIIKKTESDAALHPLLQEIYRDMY
In short: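 Enzyme-fragment complementation assay in which ligand-bound PPARalpha translocates and forms an active enzyme that generates chemiluminescence. Cells were plated overnight, exposed to compound for 6 hr at 37 C, and then given detection reagent for 60 min at room temperature.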

[12] = qHTS assay for small molecule agonists of the antioxidant response element (ARE) signaling pathway measured by Nrf2-dependant transcriptional activity (AID 720636; active means well fitted curve in the direction sought with a large enough effect in the repeat runs; an effect the other way counts as inactive or inconclusive;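 further: HepG2 cells with an ARE-driven luciferase reporter; % of control where 0% means no effect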)
In short: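 HepG2 ARE-luc reporter line, 1% dialyzed FBS; 6 hr attachment at 37 C, compound pinned in, 16 hr at 37 C/5% CO2; ONE-Glo, 30 min RT, luminescence read.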

[13] = qHTS assay for small molecule agonists of the antioxidant response element (ARE) signaling pathway measured by Nrf2-dependant transcriptional activity - cell viability counter screen (AID 720653; active means well fitted curve in the direction sought with a large enough effect in the repeat runs; an effect the other way counts as inactive or inconclusive; further: on the % scale 0 is the no-effect control and ±100 the full control effect); settings: ARE-bla HepG2 viability, CellTiter-Glo ATP luminescence, 16 h; max response: stronger effect = lower value
In short: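 ARE-bla HepG2 cells treated with compounds for 16 h at 37C; this counter screen measures viability as intracellular ATP by CellTiter-Glo luminescence after 30 min at room temperature.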

[14] = qHTS assay for cell viability of HEK293 cells (AID 743288); settings: ATP luminescence (CellTiter-Glo), 18 h; max response: stronger effect = lower value; further: on the % scale 0 is the no-effect control and ±100 the full control effect; nearly all actives have a fitted effect of over 50% in size
In short: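 Readout is luciferase-coupled ATP content (CellTiter-Glo luminescence, 30 min room temperature) as a measure of metabolically competent cells. Parental HEK293 cells were plated 5 h or more before compound addition, then treated 18 h at 37 C.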

[15] = qHTS assay for cell viability of the p53RE-bla HCT-116 cell line (AID 743292); further: on the % scale 0 is the no-effect control and ±100 the full control effect; nearly all actives have a fitted effect of over 55% in size
In short: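 Luminescent ATP quantitation (CellTiter-Glo) served as the viability read-out; reagent was added after 16 h compound exposure at 37 C and read after 30 min at room temperature. Cells: p53RE-bla HCT-116, 4,000 per well.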

[16] = biological target: Glutathione peroxidase 1 (Homo sapiens) (UniProt P07203); experiment: Primary qHTS Assay for Inhibitors of Recombinant Selenoprotein Glutathione Peroxidase 1 (GPX1) (AID 1845191); further: nearly all actives have a fitted effect of over 65% in size; further: potency means the concentration at half of the fitted maximal effect
Sequence of Glutathione peroxidase 1 (Homo sapiens) (P07203 whole entry, looked up): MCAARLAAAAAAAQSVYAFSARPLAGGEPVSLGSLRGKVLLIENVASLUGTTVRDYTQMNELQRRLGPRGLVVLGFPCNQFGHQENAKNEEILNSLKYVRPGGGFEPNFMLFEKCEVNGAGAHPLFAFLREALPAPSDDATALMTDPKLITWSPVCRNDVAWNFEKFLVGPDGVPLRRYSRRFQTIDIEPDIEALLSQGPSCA
In short: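 GR-coupled readout: NADPH consumption tracked by fluorescence, ex 340/em 450 nm, at t=0 and after 15 min at RT. Final mix 10 nM GPX1, 1 mM GSH, 0.5 mM CHP, 0.5 mM NADPH, 100 nM GR, 0.01% BSA, following 30 min enzyme–compound preincubation.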

[17] = biological target: Phospholipid hydroperoxide glutathione peroxidase GPX4 (Homo sapiens) (UniProt P36969); experiment: Primary qHTS Assay for Inhibitors of Recombinant Selenoprotein Glutathione Peroxidase 4 (GPX4) (AID 1845192); further: nearly all actives have a fitted effect of over 65% in size; further: potency means the concentration at half of the fitted maximal effect
Sequence of Phospholipid hydroperoxide glutathione peroxidase GPX4 (Homo sapiens) (P36969 whole entry, looked up): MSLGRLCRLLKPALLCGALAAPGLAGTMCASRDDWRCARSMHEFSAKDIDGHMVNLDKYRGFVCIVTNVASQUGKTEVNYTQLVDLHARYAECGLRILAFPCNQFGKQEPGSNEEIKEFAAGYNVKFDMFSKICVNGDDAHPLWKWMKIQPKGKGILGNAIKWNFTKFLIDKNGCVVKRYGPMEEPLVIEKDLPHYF
In short: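 Steps: GPX4 plus compound, 30 min RT; add GR/GSH/NADPH master mix; start with cumene hydroperoxide; read 340/450 nm fluorescence at 0 and 15 min. Finals were 200 nM GPX4, 1 mM GSH, 0.5 mM CHP, 0.5 mM NADPH, 100 nM GR.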

[18] = biological target: Nuclear receptor subfamily 1 group I member 2 (Rattus norvegicus) (UniProt Q9R1A7); experiment: qHTS assay for small molecule activators of the rat pregnane X receptor (rPXR) signaling pathway (AID 651751; call rule not given here; further: 0% is about no effect); settings: rPXR reporter cells, luciferase (One-Glo), 24 h
Sequence of Nuclear receptor subfamily 1 group I member 2 (Rattus norvegicus) (Q9R1A7 whole entry, looked up): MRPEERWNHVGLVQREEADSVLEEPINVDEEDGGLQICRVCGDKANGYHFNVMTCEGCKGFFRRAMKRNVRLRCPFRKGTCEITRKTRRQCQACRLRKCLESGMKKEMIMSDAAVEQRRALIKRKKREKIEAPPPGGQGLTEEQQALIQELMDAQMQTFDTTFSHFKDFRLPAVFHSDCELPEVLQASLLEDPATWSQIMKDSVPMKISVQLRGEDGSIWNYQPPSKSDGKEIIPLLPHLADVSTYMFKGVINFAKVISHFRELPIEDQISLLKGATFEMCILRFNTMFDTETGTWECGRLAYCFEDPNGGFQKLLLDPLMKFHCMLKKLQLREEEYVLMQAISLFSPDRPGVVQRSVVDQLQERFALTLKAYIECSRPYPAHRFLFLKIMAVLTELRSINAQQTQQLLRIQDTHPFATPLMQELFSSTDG

[19] = qHTS profiling for inhibitors of Plasmodium falciparum proliferation (AID 504749); further: potency means the concentration at half of the fitted maximal effect; nearly all actives have a fitted effect of over 60% in size; settings: P. falciparum in erythrocytes, SYBR Green DNA, 72 h
In short: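 SYBR Green fluorescence (ex 485 nm, em 535 nm) reports parasite DNA after 72 h compound exposure of infected red cells at 0.3% parasitemia, 2.5% hematocrit; signal normalized to 0.29 uM artemisinin and vehicle wells.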

O=S(=O)(O)c1ccccc1
inactive: Potency [1] > 92 µM | Potency [2] > 92 µM | Potency [3] > 92 µM | Potency [4] > 92 µM | outcome [5] | outcome [7] | max response [9] -0.701% | activation [10] -0.565% | max response [11] -0.704% | Potency [12] | max response [13] 11% | max response [14] 8.35% | Potency [15] | Potency [16] | Potency [17] | max response [18] 2.35%
0.332%: max response [6]
5.99%: max response [8]

CCN1/C(=C/C=C/C=C/c2sc3ccccc3[n+]2CC)Sc2ccccc21
active: Potency [16] 1.43 µM | Potency [17] 7.94 µM | Potency ([19]; parasite line A) 2.82 µM | Potency ([19]; parasite line B) 3.98 µM

O[C@@H]([C@H](O)[C@@H](O)CBr)[C@@H](O)CBr
inactive: Potency [1] > 92 µM | Potency [2] > 92 µM | Potency [3] > 92 µM | Potency [4] > 92 µM | outcome [5] | outcome [7] | max response [9] 12.2% | activation [10] 0.0467% | max response [11] -0.722% | Potency [12] | max response [13] 2.11% | max response [14] -10.9% | Potency [15] | Potency [16] | Potency [17] | max response [18] 0.919%
-10.6%: max response [8]
-11.8%: max response [6]
